In the library only some 15% were active in any assay of this set; here they are far more common.
TDP1 cell noCPT: qHTS for Inhibitors of human tyrosyl-DNA phosphodiesterase 1 (TDP1): qHTS in cells in absence of CPT. DT40 Tdp1-/- hTDP1 cells, no CPT, ATP luminescence, 48 h. Potency, µM (highest dose often 46.2 µM), most hits filed as inhibitors. 420,000 compounds, 15% hits; further: nearly all actives have a fitted effect of over 55% in size
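Luminescent ATP content (CellTiter-Glo) served as the growth readout. Knockout chicken DT40 cells expressing human TDP1 were exposed to compounds without camptothecin for a minimum 48 hr at 37 °C.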
RORgamma inh: qHTS for inhibitors of ROR gamma transcriptional activity | 310,000 compounds, 5.4% hits | Potency, µM (titrated, usually from 53.6 µM), hits mostly inhibitors | Drosophila S2 Gal4-RORgamma UAS-luciferase reporter, 20 h | Nuclear receptor ROR-gamma (Mus musculus), P51450; further: nearly all actives have a fitted effect of over 60% in size
Target sequence (P51450 whole entry, looked up, the tested form may be a part): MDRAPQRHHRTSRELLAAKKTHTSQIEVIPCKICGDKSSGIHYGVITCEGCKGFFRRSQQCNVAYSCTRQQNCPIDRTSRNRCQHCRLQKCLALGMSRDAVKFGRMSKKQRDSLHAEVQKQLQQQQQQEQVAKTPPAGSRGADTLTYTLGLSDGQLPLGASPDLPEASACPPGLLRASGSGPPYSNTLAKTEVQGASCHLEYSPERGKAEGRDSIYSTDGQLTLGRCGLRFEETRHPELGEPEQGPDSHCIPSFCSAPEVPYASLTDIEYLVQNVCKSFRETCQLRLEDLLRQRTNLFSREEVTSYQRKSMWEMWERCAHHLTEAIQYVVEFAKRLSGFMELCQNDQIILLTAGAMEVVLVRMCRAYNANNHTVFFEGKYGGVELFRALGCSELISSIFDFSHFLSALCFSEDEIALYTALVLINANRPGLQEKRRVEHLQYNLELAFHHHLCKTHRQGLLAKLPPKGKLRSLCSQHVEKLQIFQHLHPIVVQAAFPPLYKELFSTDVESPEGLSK
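Read-out: Photinus luciferase luminescence; inhibitors lower reporter signal. Insect Schneider cells with Gal4-ROR gamma fusion under metallothionein promoter, UAS reporter; 700 uM final copper sulfate induction, 20 hr, ambient temperature.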
ELG1 repair inh: qHTS screen for small molecules that inhibit ELG1-dependent DNA repair in human embryonic kidney (HEK293T) cells expressing luciferase-tagged ELG1. AID 504467, 2011. HEK293T ELG1-luciferase reporter, luminescence, 16 h; DNA damage induced by 5-fluorouridine. Potency, µM (doses to about 46.1 µM), hits mostly inhibitors. 330,000 compounds, 2.3% hits; further: nearly all actives have a fitted effect of over 55% in size
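Quantitative HTS, concentration-response format. 2,000 cells/well co-treated with 5-fluorouridine and compound, 16 hr in 5% CO2 at 37 °C; ONE-Glo luminescence read after 30 min.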
ALOX12 inh: Primary qHTS assay for inhibitors of human arachidonate 12S-lipoxygenase (ALOX12): Round 2; Polyunsaturated fatty acid lipoxygenase ALOX12 (Homo sapiens), P18054; purified 12hLO, xylenol orange hydroperoxide absorbance; Potency, µM (titrated, usually from 108 µM), actives largely listed as inhibitors; 580,000 compounds, 1.1% hits; AID 1671190, 2021
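Hydroperoxide product was detected by ferrous iron/xylenol orange as the 573 to 405 nm absorbance ratio. Arachidonic acid at 40 uM (final) was turned over for 30 min at room temperature by 150 nM human 12hLO, pH 7.0 Hepes buffer, after 15 min compound preincubation.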
DT40 TDP1 CPT: qHTS for Inhibitors of human tyrosyl-DNA phosphodiesterase 1 (TDP1): qHTS in cells in presence of CPT; chicken DT40 Tdp1-/-;hTDP1 cells + 20 nM CPT, ATP luminescence, 48 h; Potency, µM (series often up to 46.2 µM), usual class: inhibitors; 420,000 compounds, 12% hits; AID 686979, 2013; further: nearly all actives have a fitted effect of over 55% in size
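Cell growth measured by CellTiter-Glo luminescence after a minimum 48 h, 37 C compound exposure with 20 nM CPT in Tdp1-knockout DT40 cells stably expressing hTDP1, seeded 400/well; qHTS titration format.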
VP16 counter: VP16 counterscreen qHTS for inhibitors of ROR gamma transcriptional activity; Drosophila S2 Gal4-VP16 UAS-luciferase, luminescence, 20 h; Potency, µM (series often up to 53.6 µM), usual class: inhibitors; 310,000 compounds, 3.5% hits;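 further: Gal4-VP16 expression switched on by copper sulfate through the metallothionein promoter; nearly all actives have a fitted effect of over 50% in size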
Numbers stand for hits; – = inactive; ? = inconclusive; · = no result shown; [ ] = another dose, or the depositor's remark. The call rests on the fitted dose curve; in most records, active means well fitted curve in the direction sought with a large enough effect; inconclusive means small, poorly fitted or top-dose-only effect, or another doubt; inactive means no such curve, though single readings can be large; an effect the other way counts as inactive or inconclusive.

SMILES	TDP1 cell noCPT	RORgamma inh	ELG1 repair inh	ALOX12 inh	DT40 TDP1 CPT	VP16 counter
COc1ccc(-c2nc3c(C#N)c[nH]n3c2NC2CCCCC2)cc1	16µM	·	·	–	16µM	·
CCN(CC(=O)NC(=O)NCc1ccco1)Cc1nc2ccccc2c(=O)[nH]1	4.61µM	0.562µM	–	–	4.61µM	1.12µM
COC(=O)c1ccc(CSC2=NC[C@@H]3[C@@H]4C(=O)N(C)C(=O)[C@@H]4[C@](Cc4ccccc4)(C(=O)OC)N23)cc1	?	·	–	–	16µM	·
C[C@H]1CCC[C@]2(C)C[C@H]3OC(=O)C(CN4CCCCCC4)[C@H]3C=C12 (some centres not stated)	?	?	?	–	?	–
Cc1cccc(C(=O)NCCS(=O)(=O)Cc2ccccc2)c1	·	·	·	–	·	·
CN(C)/C=N/c1nc2c(ncn2C2CC(O)C(CO)O2)c(=O)[nH]1 (configuration not stated)	–	·	·	·	–	·
Cc1noc(C2CC3(CCN(C(=O)c4cccn4C)CC3)CN2C)n1 (configuration not stated)	·	·	·	–	·	·
O=C(c1ccc2cc[nH]c2c1)N1CCN(S(=O)(=O)c2cccc3nonc23)CC1	·	·	·	–	·	·
CC(O)(c1cccnc1)c1nc(-c2cccc(C#N)c2)cs1 (configuration not stated)	15µM	·	·	–	16µM	·
CC(C)(CNC(=O)C(C)(C)C)CNC(=O)C(C)(C)C	·	·	·	–	·	·
Cc1ccc(NC(=O)C2CCN(c3cc(C(F)(F)F)ncn3)CC2)cc1	·	·	·	–	·	·
COCCCNC(=O)C1c2ccccc2CC(=O)N1Cc1ccccc1 (configuration not stated)	·	·	·	–	·	·
CC(C)C1=NOC2(CCN(Cc3ccc(C(F)(F)F)cc3)C2)C1 (configuration not stated)	·	·	·	–[6.33 µM]	·	·
CC(=O)N1CCC2(CC1)CN(C(=O)CCC(=O)O)Cc1ccccc1O2	·	·	·	–[6.33 µM]	·	·
COc1ccc(C(CCNCc2ccc(N(C)C)cc2)C(C)C)cc1 (configuration not stated)	7.3µM	?	?	?	7.3µM	?
CCOC(=O)[C@]12CCCC=C1N(CCC1=CCCCC1)C(=O)[C@H](CC(=O)NCc1cccc(C(F)(F)F)c1)C2	?	·	·	–	18µM	·
CN(CC(=O)Nc1ccc(F)cc1)C(=O)COc1ncnc2scc(-c3ccc(Cl)cc3)c12	·	·	·	–	·	·
CCOc1ccc(CCN2C(=S)N([C@@H](Cc3ccc(O)cc3)CN3CCC[C@@H]3CN3C(=S)NC[C@@H]3CC(C)C)C[C@@H]2CC(C)C)cc1	20.6µM	·	·	–	16.4µM	·
CCOc1ccc2[nH]cc(S(=O)(=O)c3ccc(Cl)cc3)c(=O)c2c1	9.2µM	–	?	–	9.2µM	?
Cc1noc(C)c1COC(=O)CCN1c2ccccc2Sc2ccccc21	21µM	–	?	–	?	–
O=C(CCc1ccc(S(=O)(=O)NCCc2ccccc2)cc1)Nc1ccc2c(c1)OCCO2	?	–	13µM	–	–	–
Cc1ccc(C)c(CN2C(=O)c3ccccc3S(=O)c3ccc(C(=O)NCCc4ccc(Cl)cc4)cc32)c1 (configuration not stated)	7.31µM	·	·	–	13µM	·
COc1cccc(CCNC(=O)c2c(C)noc2-c2ccc3c(c2)OCO3)c1	·	·	·	–	·	·
O=C(/C(=C(\O)c1ccccc1)c1ncc[nH]1)c1ccccc1	–	12.6µM	–	–	–	?
COc1ccc(-c2nc3ccc(NC(=O)COC(C)=O)cc3c(=O)n2Cc2ccccc2)cc1COc1ccc(NC(C)=O)cc1	11µM	·	·	·	?	·
SMILES	TDP1 cell noCPT	RORgamma inh	ELG1 repair inh	ALOX12 inh	DT40 TDP1 CPT	VP16 counter
CS(=O)(=O)N1CCN(c2ccccc2NC(=O)c2ccc(Cl)cc2)CC1	–	?	–	–	–	–
O=C1Nc2ccccc2C12CCN(c1cc(C3CC(O)C3)ncn1)CC2 (configuration not stated)	·	·	·	–	·	·
Cc1ccc(S(=O)(=O)N2CCN(S(=O)(=O)N3CCCCC3)CC2)cc1	–	–	–	–	–	–
COCC1CN(C(C)=O)CC12CCN(Cc1ccccc1C)CC2 (configuration not stated)	·	·	·	–	·	·
COc1ccc(NC(=O)CN(C)C(=O)COc2ccc3oc4c(c3c2)CCCC4)cc1	·	·	·	–	·	·
CC(=O)NC1(C)CCN(Cc2cccc(-c3ccc4c(ccn4C)c3)c2)C1 (configuration not stated)	·	·	·	32µM	·	·
Cc1ccc(-c2csc(NC(=O)C3=NN(c4ccccc4)C(=O)CC3)n2)cc1	?	–[10 µM]	13µM	–	?	–
COc1ccc(NC(=O)Cn2nnc(C(=O)NCc3ccccc3)c2N)c(OC)c1	13µM	–	–	–	?	?
COc1ccc(N2CCN(C3C(=O)Nc4ccccc4-n4nnnc43)CC2)cc1 (configuration not stated)	–	·	·	–	–	·
O=C(NCc1ccccc1)C(c1ccncc1)n1c(=O)c(-c2ccco2)nc2ccccc21 (configuration not stated)	–	·	·	–	–	·
Cc1cc(C)c(S(=O)(=O)N2CCN(C(=O)C3COc4ccccc4O3)CC2)c(C)c1 (configuration not stated)	9.2µM	·	?	–	13µM	·
CC(C)c1noc(-c2cn(C3CCCN(C(=O)c4ccc(F)cc4Cl)C3)nn2)n1 (configuration not stated)	·	·	·	–	·	·
COc1ccc(N2CCN(C(CNC(=O)c3ccc(C)cc3)c3ccc4c(c3)OCO4)CC2)cc1 (configuration not stated)	5.8µM	·	·	–	8.2µM	·
O=C(/C=C/c1ccc(-c2ccc(F)cc2)s1)N1CCS(=O)CC1	·	·	·	–	·	·
COc1cc(C(=O)C(=O)N2CCN(c3ccc(C)cc3)CC2)cc2ccccc12	15µM	·	·	?	15µM	·
COc1nccnc1NS(=O)(=O)c1ccc(NCc2ccccc2O)cc1	–	–	–	–	–	–
CNC(=O)CN(c1ccc(C23CC4CC(CC(C4)C2)C3)cc1)S(C)(=O)=O	26µM	–	–	–	?	–[10 µM]
O=[N+]([O-])c1cccnc1N1CCN(Cc2ccc3c(c2)OCO3)CC1	–	–	–	–	?	–
NS(=O)(=O)c1ccc(-c2ccc(/C=N/NC(=O)c3ccc([N+](=O)[O-])cc3)o2)cc1	–	?	–	–	–	–
COc1ccc(Cl)cc1Nc1nc(C)nc2c1oc1ccccc12	–	–	–	?	?	–
O=C(CSc1nncc(=O)[nH]1)NCc1ccccc1	?	–	–	?	20.6µM	–
O=C(Oc1ccccc1/C=C\C(=O)c1cc2ccccc2o1)c1ccccc1	7.3µM	?	?	–	7.3µM	?
Cc1onc(-c2c(F)cccc2Cl)c1C(=O)OCC(=O)N(C)c1ccccc1	0.92µM	·	·	–	1.3µM	·

Bioassay records deposited in PubChem by National Center for Advancing Translational Sciences (NCATS).
